Measured values taken from PubChem BioAssay (Tox21).
Results filed as inconclusive are left out. Calls of active or inactive are those of the source. The call rests on the fitted dose curve; in most records, active means well fitted curve in the direction sought with a large enough effect in the repeat runs; inconclusive means weak or mixed curves; inactive means no such curve, though single readings can be large; an effect the other way counts as inactive or inconclusive.

Columns and labels:
[1] = A CellTox Green Cytotoxicity Assay to monitor cytotoxicity in HEK293 cells - 40 hour (AID 1224871); further: nearly all actives have a fitted effect of over 45% in size
In short: (§1)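 Tox21 screen in HEK293: membrane-impermeant cyanine dye fluoresces on binding dead-cell DNA; compound pinned 5 h post-seeding, plates held at 37 C, signal read repeatedly through 40 h.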

[2] = qHTS RealTime-Glo MT Cell Viability Assay in HEK293 cells - 16 hour (AID 1224872); further: top concentration of the series differs between compounds; nearly all actives have a fitted effect of over 50% in size
In short: (§2)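 Viability tracked continuously by luminescence as live cells reduce a prosubstrate for NanoLuc; HEK293 cells preincubated 5 h, compound-treated at 37 C, and read at 0, 8, 16, 24, 32 and 40 h.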

[3] = qHTS RealTime-Glo MT Cell Viability Assay in HepG2 cells - 8 hour (AID 1224873); further: nearly all actives have a fitted effect of over 55% in size
In short: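 HepG2 cells mixed with RealTime-Glo MT reagents (NanoLuc plus cell-permeant prosubstrate) were seeded at 600 cells/well, incubated 5 h at 37 C/5% CO2, then pinned with compounds in DMSO; nonlytic luminescence tracked viability during 40 h treatment.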

[4] = qHTS RealTime-Glo MT Cell Viability Assay in HEK293 cells - 40 hour (AID 1224874); conditions: RealTime-Glo luminescence; max response: stronger effect = lower value; further: nearly all actives have a fitted effect of over 50% in size
In short: (§3)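 HEK293 + NanoLuc + prosubstrate, 600 cells/well; 5 h, 37 C/5% CO2; compound 23 nL in DMSO by pintool; 37 C; luminescence read at 0, 8, 16, 24, 32 and 40 h time points.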

[5] = A CellTox Green Cytotoxicity Assay to monitor cytotoxicity in HEK293 cells - 24 hour (AID 1224875); further: series mostly up to about 77 µM; nearly all actives have a fitted effect of over 45% in size
In short: as §1

[6] = A CellTox Green Cytotoxicity Assay to monitor cytotoxicity in HepG2 cells - 16 hour (AID 1224876); further: nearly all actives have a fitted effect of over 45% in size
In short: (§4)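 Measurements at 0, 8, 16, 24, 32 and 40 h of treatment captured CellTox Green fluorescence in HepG2 cells that had been co-plated with reagent and preincubated 5 h at 37 C/5% CO2.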

[7] = qHTS RealTime-Glo MT Cell Viability Assay in HepG2 cells - 32 hour (AID 1224877); further: nearly all actives have a fitted effect of over 55% in size
In short: (§5)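 Viability was tracked continuously by NanoLuc luminescence from prosubstrate reduced by living HepG2 cells, at successive time points over 40 h of compound exposure. Cells with reagent were preincubated 5 h at 37 °C before compound addition.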

[8] = A CellTox Green Cytotoxicity Assay to monitor cytotoxicity in HepG2 cells - 24 hour (AID 1224878); further: nearly all actives have a fitted effect of over 45% in size
In short: as §4

[9] = A CellTox Green Cytotoxicity Assay to monitor cytotoxicity in HepG2 cells - 40 hour (AID 1224879); further: nearly all actives have a fitted effect of over 40% in size
In short: as §4

[10] = qHTS RealTime-Glo MT Cell Viability Assay in HEK293 cells - 0 hour (AID 1224880)
In short: as §3

[11] = A CellTox Green Cytotoxicity Assay to monitor cytotoxicity in HEK293 cells - 32 hour (AID 1224881); further: nearly all actives have a fitted effect of over 40% in size
In short: as §1

[12] = A CellTox Green Cytotoxicity Assay to monitor cytotoxicity in HepG2 cells - 0 hour (AID 1224882); further: nearly all actives have a fitted effect of over 35% in size
In short: as §4

[13] = A CellTox Green Cytotoxicity Assay to monitor cytotoxicity in HepG2 cells - 32 hour (AID 1224883); further: nearly all actives have a fitted effect of over 50% in size
In short: as §4

[14] = A CellTox Green Cytotoxicity Assay to monitor cytotoxicity in HEK293 cells - 8 hour (AID 1224884); further: nearly all actives have a fitted effect of over 35% in size
In short: as §1

[15] = qHTS RealTime-Glo MT Cell Viability Assay in HepG2 cells - 16 hour (AID 1224885); further: nearly all actives have a fitted effect of over 50% in size
In short: as §5

[16] = qHTS RealTime-Glo MT Cell Viability Assay in HEK293 cells - 24 hour (AID 1224886)
In short: as §2

[17] = qHTS RealTime-Glo MT Cell Viability Assay in HEK293 cells - 8 hour (AID 1224887)
In short: as §3

[18] = A CellTox Green Cytotoxicity Assay to monitor cytotoxicity in HEK293 cells - 16 hour (AID 1224888); further: nearly all actives have a fitted effect of over 35% in size
In short: as §1

[19] = qHTS RealTime-Glo MT Cell Viability Assay in HepG2 cells - 0 hour (AID 1224889); further: nearly all actives have a fitted effect of over 50% in size
In short: as §5

[20] = A CellTox Green Cytotoxicity Assay to monitor cytotoxicity in HepG2 cells - 8 hour (AID 1224890); further: nearly all actives have a fitted effect of over 45% in size
In short: as §4
On the % scale 0 is the no-effect control and ±100 the full control effect.

CNS(=O)(=O)CCc1ccc2[nH]cc(C3CCN(C)CC3)c2c1
inactive: Potency [1] | Potency [2] | outcome [3] | max response [4] -4.37% | outcome [5] | outcome [6] | outcome [7] | outcome [8] | Potency [9] | Potency [10] | Potency [11] | outcome [12] | Potency [13] | Potency [14] | outcome [15] | Potency [16] | Potency [17] | outcome [18] | Potency [19] | outcome [20]

COC(=O)[C@@H]1[C@H]2C[C@H]3c4[nH]c5ccccc5c4CCN3C[C@@H]2CC[C@@H]1O
inactive: Potency [1] | Potency [2] | outcome [3] | max response [4] -22.3% | outcome [5] | outcome [6] | outcome [7] | outcome [8] | Potency [9] | Potency [10] | Potency [11] | outcome [12] | Potency [13] | Potency [14] | outcome [15] | Potency [16] | Potency [17] | outcome [18] | Potency [19] | outcome [20]

CCc1ccc(C=O)cc1
inactive: Potency [1] | Potency [2] | outcome [3] | max response [4] -4.49% | outcome [5] | outcome [6] | outcome [7] | outcome [8] | Potency [9] | Potency [10] | Potency [11] | outcome [12] | Potency [13] | Potency [14] | outcome [15] | Potency [16] | Potency [17] | outcome [18] | Potency [19] | outcome [20]

O=C(OCC1(COC(=O)c2cccnc2)CCCC(COC(=O)c2cccnc2)(COC(=O)c2cccnc2)C1O)c1cccnc1
inactive: Potency [1] | Potency [2] | outcome [3] | max response [4] 1.63% | outcome [5] | outcome [6] | outcome [7] | outcome [8] | Potency [9] | Potency [10] | Potency [11] | outcome [12] | Potency [13] | Potency [14] | outcome [15] | Potency [16] | Potency [17] | outcome [18] | Potency [19] | outcome [20]

CCCC/C=C\CCCCCCCCCC=O
inactive: Potency [1] | Potency [2] | outcome [3] | max response [4] -10.9% | outcome [5] | outcome [6] | outcome [7] | outcome [8] | Potency [9] | Potency [10] | Potency [11] | outcome [12] | Potency [13] | Potency [14] | outcome [15] | Potency [17] | outcome [18] | Potency [19] | outcome [20]

Cc1ccc2ccc(Cl)cc2n1
inactive: Potency [1] | Potency [2] | outcome [3] | max response [4] 6.03% | outcome [5] | outcome [6] | outcome [7] | outcome [8] | Potency [9] | Potency [10] | Potency [11] | outcome [12] | Potency [13] | Potency [14] | outcome [15] | Potency [16] | Potency [17] | outcome [18] | Potency [19] | outcome [20]

COc1ccc(OC)c(Cl)c1
inactive: Potency [1] | Potency [2] | outcome [3] | max response [4] 5.92% | outcome [5] | outcome [6] | outcome [7] | outcome [8] | Potency [9] | Potency [10] | Potency [11] | outcome [12] | Potency [13] | Potency [14] | outcome [15] | Potency [17] | outcome [18] | Potency [19] | outcome [20]

C=CC(OCC)OCC
inactive: Potency [1] | Potency [2] | outcome [3] | max response [4] 8.05% | outcome [5] | outcome [6] | outcome [7] | outcome [8] | Potency [9] | Potency [10] | Potency [11] | outcome [12] | Potency [13] | Potency [14] | outcome [15] | Potency [17] | outcome [18] | Potency [19] | outcome [20]

CCCOC(OCCC)OCCC
inactive: Potency [1] | Potency [2] | outcome [3] | max response [4] 6.14% | outcome [5] | outcome [6] | outcome [7] | outcome [8] | Potency [9] | Potency [10] | Potency [11] | outcome [12] | Potency [13] | Potency [14] | outcome [15] | Potency [16] | Potency [17] | Potency [19] | outcome [20]

O=C1c2ccccc2C(=O)N1CCl
inactive: Potency [1] | Potency [2] | outcome [3] | max response [4] 1.28% | outcome [5] | outcome [6] | outcome [7] | outcome [8] | Potency [9] | Potency [10] | Potency [11] | outcome [12] | Potency [13] | Potency [14] | outcome [15] | Potency [16] | Potency [17] | outcome [18] | Potency [19] | outcome [20]

Cc1cccc(C)c1OCC(C)N (configuration not stated)
inactive: Potency [1] | Potency [2] | outcome [3] | max response [4] 2.76% | outcome [5] | outcome [6] | outcome [7] | outcome [8] | Potency [9] | Potency [10] | Potency [11] | outcome [12] | Potency [13] | Potency [14] | outcome [15] | Potency [16] | Potency [17] | Potency [19] | outcome [20]

C[C@H](CCC(=O)O)[C@H]1CC[C@H]2[C@@H]3C(=O)C[C@@H]4CC(=O)CC[C@]4(C)[C@H]3CC(=O)[C@]12C
inactive: Potency [1] | Potency [2] | outcome [3] | max response [4] 4.35% | outcome [5] | outcome [6] | outcome [7] | outcome [8] | Potency [9] | Potency [10] | Potency [11] | outcome [12] | Potency [13] | Potency [14] | outcome [15] | Potency [16] | Potency [17] | Potency [19] | outcome [20]

CC1(C)S[C@@H]2[C@H](N=CN3CCCCCC3)C(=O)N2[C@H]1C(=O)O
inactive: Potency [1] | Potency [2] | outcome [3] | max response [4] 6.57% | outcome [5] | outcome [6] | outcome [7] | outcome [8] | Potency [9] | Potency [10] | Potency [11] | outcome [12] | Potency [13] | Potency [14] | outcome [15] | Potency [17] | outcome [18] | Potency [19] | outcome [20]

Oc1ccccc1-c1nnco1
inactive: Potency [1] | Potency [2] | outcome [3] | max response [4] 2.75% | outcome [5] | outcome [6] | outcome [7] | outcome [8] | Potency [9] | Potency [10] | Potency [11] | outcome [12] | Potency [13] | Potency [14] | outcome [15] | Potency [17] | outcome [18] | Potency [19] | outcome [20]
